Activity calls are given as the source filed them.

For the first experiment, the system named is Neuregulin-1 EGF-like domain. Briefly: small molecules binding NRG1 EGF domain – biochemical, small-molecule microarray, 635 nm fluorescence, primary screen (AID 1081).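 Also: binding of the protein to compounds printed on small-molecule microarray slides.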 The following applies: higher = more signal.
Consider `COc1ccc([Si](C)(C)[C@H]2[C@H](CCO)O[C@@]3(C(=O)N(Cc4cccc(N5C(=O)COc6ccccc65)c4)c4ccccc43)[C@@H]2C)cc1`, for which the composite z-score was found to be 0.828.

`CCCCCCc1nc(C2CC2)cc2c1[Si](C(C)C)(C(C)C)OC2` registered a composite z-score of -1.17.

On to `C=CCNC(=O)[C@@H]1[C@H]2C(=O)O[C@H](c3ccccc3)[C@H](c3ccccc3)N2[C@H](c2ccc(O)cc2)[C@@]12C(=O)N(C(=O)OCCOC)c1ccc(C#CC3(O)CCCCCC3)cc12`, for which the composite z-score is -0.895.

As to `CC(CO)N1C(=O)[C@@H]2[C@H]3C(=O)OCC=C[C@H]3OC23C=CCN(Cc2ccccc2)C(=O)[C@@H]13` (some centres undefined), the composite z-score amounted to 0.307.

In the case of `[N-]=[N+]=NCc1ccccc1C[C@@]1(C(=O)NCc2ccccc2)N=C(c2ccc(OCCCO)cc2)O[C@@H]1c1ccccc1N=[N+]=[N-]`, the composite z-score was 1.1.

With `C=CCN1Cc2ccccc2[C@H]2OC(c3ccc(OCCCO)cc3)=N[C@@]2(CC=C)C1=O`, the composite z-score worked out at 1.42.

As to `Cc1cc(C)cc(N2C(=O)CSC2c2cccc([N+](=O)[O-])c2)c1` (centres undefined), the composite z-score turned out to be 1.21.

The molecule `CCOc1cc(C(O)C2C=CC3C(=O)N(C)C(=O)C3N2Nc2ccccc2)ccc1O` (centres undefined) showed a composite z-score of 1.49.

In turn, `[N-]=[N+]=Nc1ccccc1C[C@]1(C(N)=O)N=C(c2ccc(OCCCO)cc2)O[C@H]1c1ccccc1N=[N+]=[N-]` showed a composite z-score of 1.21.

On to `NC(=O)NCC#Cc1ccc2c(c1)[C@]1(C(=O)N2)[C@H](C(=O)O)[C@H]2C(=O)O[C@H](c3ccccc3)[C@H](c3ccccc3)N2[C@@H]1c1ccc(OCCO)cc1`, for which the composite z-score was 0.851.

The molecule `CCCCCCc1nc(C2CC2)cc2c1[Si](C(C)C)(C(C)C)O[C@H]2c1ccccc1` gave a composite z-score of -0.903.

The molecule `COc1cc2c(cc1OC)CN(C(=O)[C@@H]1[C@H]3C(=O)O[C@H](c4ccccc4)[C@H](c4ccccc4)N3[C@H](c3ccc(OCCO)cc3)[C@@]13C(=O)Nc1ccc(C#CC4(O)CCCCCC4)cc13)CC2` had a composite z-score of 1.15.

The molecule `O=C1C[C@@](C(=O)NCCN2CCOCC2)(c2ccc([N+](=O)[O-])cc2)[C@@H](c2ccc(CO)cc2I)N1C1CCCCC1` yielded a composite z-score of 1.43.

Take `COC(=O)[C@@]1(Cc2ccc(F)cc2)[C@H]2c3cc(C(=O)N4CCCC4)n(CCc4ccc(O)c(O)c4)c3C[C@H]2CN1C(=O)c1ccccc1`: the composite z-score was 1.29.

As for `CC(C)N1C(=O)C[C@@](C(=O)NCCCN(C)C)(c2ccc([N+](=O)[O-])cc2)[C@H]1c1ccc(CO)cc1`, the composite z-score was -0.412.

`COC(=O)C1=CC(CCCO)=CC(C2CC2)N(C)C=C1C(=O)OC` (centres undefined): the composite z-score is 0.935.

In turn, `COC(=O)c1c(CC[C@@H](CO)NC(=O)N2CCC[C@H]2Cn2cc(Cc3ccccc3)nn2)oc(C(C)=O)c1C(=O)OC` returned a composite z-score of 1.12.

Molecule `O=C(N1CCCCC1)[C@@]1(CCS(=O)(=O)c2ccccc2)COC(c2ccc(OCCCO)cc2)=N1` had a composite z-score of 1.32.

The molecule `CC1=C[C@@]2(CO)C(=O)[C@]3(CO3)[C@@H]1[C@H]1[C@]2(C)C=C(CO)C(=O)[C@]12CO2` gave a composite z-score of 0.677.

Molecule `CCCNC(=O)[C@@]1(c2ccc([N+](=O)[O-])cc2)CC(=O)N(C2CCCCC2)[C@@H]1c1ccc(CO)cc1` displayed a composite z-score of 1.27.

On to `NC(=O)NCC#Cc1ccc2c(c1)[C@]1(C(=O)N2)[C@H](C(=O)NC[C@H](O)c2ccccc2)[C@H]2C(=O)O[C@H](c3ccccc3)[C@H](c3ccccc3)N2[C@@H]1c1ccc(OCCO)cc1`, for which the composite z-score was determined as 0.537.

In turn, `O=C1NC(=O)C2C1C=CC(C(O)CCc1ccccc1)N2Nc1ccc(Cl)cc1Cl` (centres undefined) had a composite z-score of 1.1.

`CCCCC=C[C@@H](NC(=O)c1ccc(-c2ccccc2)cc1)c1ccccc1` yielded a composite z-score of 0.739.

Molecule `COc1ccc([Si](C)(C)[C@@H]2[C@@H](CC(=O)N(CCO)Cc3ccccc3)O[C@]3(C(=O)N(Cc4cccc(N5CCOC5=O)c4)c4ccccc43)[C@H]2C)cc1` displayed a composite z-score of 1.12.

With `CC(C)N1CC=CC23O[C@@H]4C=CCOC(=O)[C@@H]4[C@H]2C(=O)N(CCCO)[C@@H]3C1=O` (some centres undefined), the composite z-score was 1.58.

For the molecule `C=CCNC(=O)[C@H]1[C@@H]2C(=O)O[C@@H](c3ccccc3)[C@@H](c3ccccc3)N2[C@@H](c2ccc(O)cc2)[C@]12C(=O)N(C(=O)OCCOC)c1ccccc12`, the composite z-score stood at 1.29.

Regarding `O=C1OCC=C[C@H]2OC34C=CCN(c5ccc(Cl)cc5)C(=O)[C@H]3N(CCO)C(=O)[C@@H]4[C@@H]12` (some centres undefined), the composite z-score was 1.04.

System in the next experiment: not listed separately
In words: FRG1 expression reporter modulators in myotubes – cell-based, C2C12 myotubes, firefly/Renilla luciferase, luminescence, FRG1 inhibition for FSHD, primary screen (AID 1084). The following applies: FRG1 promoter luciferase, higher = more signal, called active from +8 up or from −8 down.
Turning to `Cc1ccc(S[C@]2(C(=O)O)CC(=O)N(Cc3cc(C(F)(F)F)cc(C(F)(F)F)c3)[C@@H]2c2ccc(CO)cc2)cc1`, the z-score was 0.0661 (inactive).

Turning to `CCOC(=O)[C@H]1[C@@H]2C(=O)N3CCC[C@H]3[C@H](O[Si](C(C)C)(C(C)C)C(C)C)[C@H]2C=C2CCN(S(=O)(=O)c3ccc(C)cc3)C[C@H]21`, the z-score is -0.647 (inactive).

In the case of `CO[C@H]1O[C@H](CO)[C@@H](OC(=O)Nc2ccccc2-c2ccccc2)[C@H](OC(=O)Nc2ccc3c(c2)OCO3)[C@H]1OC(=O)Nc1ccc2c(c1)OCO2`, the z-score is 4.93 (inactive).

Regarding `COc1ccccc1CN1C(=O)c2ccccc2[C@@]2(Cc3ccccc3N(CC(F)(F)F)C2=O)[C@@H]1c1ccc(CO)cc1`, the z-score was -3.55 (inactive).

Turning to `CN(C)C(=O)[C@@]1(Cc2ccccc2CN=[N+]=[N-])N=C(c2ccc(OCCCO)cc2)O[C@H]1c1ccccc1CN=[N+]=[N-]`, the z-score is -4.01 (inactive).

In the case of `COc1ccc(CCN2C(=O)[C@@]3(Cc4ccccc42)c2ccccc2C(=O)N(Cc2ccccc2OC)[C@H]3c2ccc(CO)cc2)cc1`, the z-score was -1.01 (inactive).

For the molecule `O=C1C2C=CC(C(O)c3ccc(Br)cc3)N(Nc3ccccc3F)C2C(=O)N1c1ccccc1` (centres undefined), the z-score is -1.55 (inactive).

For the molecule `C=CCC(OC(C)=O)[C@@H]1[C@@H](N(Cc2cccc3ccccc23)C(=O)Cc2ccc(OC)cc2)c2cc(OCCCO)ccc2N1C(=O)c1ccc2ccccc2n1` (some centres undefined), the z-score was -1.76 (inactive).

Turning to `COC(=O)C(CC#Cc1ccc2c(c1)[C@]1(C(=O)N2)[C@H](c2ccccc2OCCO)N2[C@H](c3ccccc3)[C@H](c3ccccc3)OC(=O)[C@H]2[C@@H]1C(=O)NC[C@H](O)c1ccccc1)C(=O)OC`, the z-score was -1.42 (inactive).

With `COc1ccc([Si](C)(C)[C@H]2[C@H](CCO)O[C@@]3(C(=O)N(Cc4cccc(N5C(=O)COc6ccccc65)c4)c4ccccc43)[C@@H]2C)cc1`, the z-score was -2.07 (inactive).

For `CCCCCCc1nc(C2CC2)cc2c1[Si](C(C)C)(C(C)C)OC2`, the z-score was 1.19 (inactive).

In the case of `C=CCNC(=O)[C@@H]1[C@H]2C(=O)O[C@H](c3ccccc3)[C@H](c3ccccc3)N2[C@H](c2ccc(O)cc2)[C@@]12C(=O)N(C(=O)OCCOC)c1ccc(C#CC3(O)CCCCCC3)cc12`, the z-score was -0.659 (inactive).

As for `CC(CO)N1C(=O)[C@@H]2[C@H]3C(=O)OCC=C[C@H]3OC23C=CCN(Cc2ccccc2)C(=O)[C@@H]13` (some centres undefined), the z-score is -0.282 (inactive).

With `[N-]=[N+]=NCc1ccccc1C[C@@]1(C(=O)NCc2ccccc2)N=C(c2ccc(OCCCO)cc2)O[C@@H]1c1ccccc1N=[N+]=[N-]`, the z-score is -1.81 (inactive).

For `C=CCN1Cc2ccccc2[C@H]2OC(c3ccc(OCCCO)cc3)=N[C@@]2(CC=C)C1=O`, the z-score is -2.18 (inactive).

Take `Cc1cc(C)cc(N2C(=O)CSC2c2cccc([N+](=O)[O-])c2)c1` (centres undefined): the z-score was 1.07 (inactive).

Consider `CCOc1cc(C(O)C2C=CC3C(=O)N(C)C(=O)C3N2Nc2ccccc2)ccc1O` (centres undefined), for which the z-score was 0.55 (inactive).

Regarding `[N-]=[N+]=Nc1ccccc1C[C@]1(C(N)=O)N=C(c2ccc(OCCCO)cc2)O[C@H]1c1ccccc1N=[N+]=[N-]`, the z-score was -1.08 (inactive).

`NC(=O)NCC#Cc1ccc2c(c1)[C@]1(C(=O)N2)[C@H](C(=O)O)[C@H]2C(=O)O[C@H](c3ccccc3)[C@H](c3ccccc3)N2[C@@H]1c1ccc(OCCO)cc1`: the z-score was -0.359 (inactive).

As for `CCCCCCc1nc(C2CC2)cc2c1[Si](C(C)C)(C(C)C)O[C@H]2c1ccccc1`, the z-score is -0.136 (inactive).

On to `COc1cc2c(cc1OC)CN(C(=O)[C@@H]1[C@H]3C(=O)O[C@H](c4ccccc4)[C@H](c4ccccc4)N3[C@H](c3ccc(OCCO)cc3)[C@@]13C(=O)Nc1ccc(C#CC4(O)CCCCCC4)cc13)CC2`, for which the z-score was -0.921 (inactive).

As for `O=C1C[C@@](C(=O)NCCN2CCOCC2)(c2ccc([N+](=O)[O-])cc2)[C@@H](c2ccc(CO)cc2I)N1C1CCCCC1`, the z-score is 1.21 (inactive).

For `COC(=O)[C@@]1(Cc2ccc(F)cc2)[C@H]2c3cc(C(=O)N4CCCC4)n(CCc4ccc(O)c(O)c4)c3C[C@H]2CN1C(=O)c1ccccc1`, the z-score was 0.332 (inactive).

As to `CC(C)N1C(=O)C[C@@](C(=O)NCCCN(C)C)(c2ccc([N+](=O)[O-])cc2)[C@H]1c1ccc(CO)cc1`, the z-score is -0.0382 (inactive).

Turning to `COC(=O)C1=CC(CCCO)=CC(C2CC2)N(C)C=C1C(=O)OC` (centres undefined), the z-score is -0.327 (inactive).

Consider `COC(=O)c1c(CC[C@@H](CO)NC(=O)N2CCC[C@H]2Cn2cc(Cc3ccccc3)nn2)oc(C(C)=O)c1C(=O)OC`, for which the z-score is 0.0223 (inactive).

Consider `O=C(N1CCCCC1)[C@@]1(CCS(=O)(=O)c2ccccc2)COC(c2ccc(OCCCO)cc2)=N1`, for which the z-score was -3.51 (inactive).

Turning to `CC1=C[C@@]2(CO)C(=O)[C@]3(CO3)[C@@H]1[C@H]1[C@]2(C)C=C(CO)C(=O)[C@]12CO2`, the z-score was -1.35 (inactive).

Turning to `CCCNC(=O)[C@@]1(c2ccc([N+](=O)[O-])cc2)CC(=O)N(C2CCCCC2)[C@@H]1c1ccc(CO)cc1`, the z-score is -1.31 (inactive).

Consider `NC(=O)NCC#Cc1ccc2c(c1)[C@]1(C(=O)N2)[C@H](C(=O)NC[C@H](O)c2ccccc2)[C@H]2C(=O)O[C@H](c3ccccc3)[C@H](c3ccccc3)N2[C@@H]1c1ccc(OCCO)cc1`, for which the z-score is 1.71 (inactive).

On to `O=C1NC(=O)C2C1C=CC(C(O)CCc1ccccc1)N2Nc1ccc(Cl)cc1Cl` (centres undefined), for which the z-score is 1.19 (inactive).

In the case of `CCCCC=C[C@@H](NC(=O)c1ccc(-c2ccccc2)cc1)c1ccccc1`, the z-score was 0.61 (inactive).

The values above are taken from PubChem BioAssay.
